Source: PubChem BioAssay (Tox21)
Inconclusive results are not listed. The source made the active and inactive calls. Unless noted, the call rests on the fitted dose curve.

Experiments:
[1] = Nuclear factor erythroid 2-related factor 2/antioxidant responsive element (Nrf2/ARE) small molecule agonists: luciferase reporter gene qHTS assay in human keratinocytes (AID 1919969); further: nearly all actives have a fitted effect of over 35% in size
[2] = target: Gonadotropin-releasing hormone receptor (Homo sapiens) (UniProt P30968); experiment: Human gonadotropin-releasing hormone receptor (GnRHR) small molecule agonists, calcium flux assay in GnRHR-HEK293 cells (AID 1920063); further: nearly all actives have a fitted effect of over 35% in size
Gonadotropin-releasing hormone receptor (Homo sapiens), sequence (P30968 whole entry, looked up): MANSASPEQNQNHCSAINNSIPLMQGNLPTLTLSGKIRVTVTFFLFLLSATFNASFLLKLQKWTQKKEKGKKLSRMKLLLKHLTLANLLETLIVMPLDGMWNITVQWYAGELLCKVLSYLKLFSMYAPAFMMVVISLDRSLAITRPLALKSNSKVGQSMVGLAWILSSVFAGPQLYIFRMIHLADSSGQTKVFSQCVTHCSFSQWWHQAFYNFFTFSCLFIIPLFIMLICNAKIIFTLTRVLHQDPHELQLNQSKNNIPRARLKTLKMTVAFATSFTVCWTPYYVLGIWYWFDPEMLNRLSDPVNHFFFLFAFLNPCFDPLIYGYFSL
Outline: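 GnRHR-HEK293, 1500 cells/well, 18 h 37 C/5% CO2; Ca dye 1 h 37 C; cpd pinned (DMSO), agonist mode; kinetic FL 480/540, 3 min, 1 s reads; 15 conc, n=3.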

[3] = target: KiSS-1 receptor (Homo sapiens) (UniProt Q969F8); experiment: Human kisspeptin (KISS1R) small molecule agonists, calcium flux assay in KISS1R-HEK293 cells (AID 1920064; active means well fitted activation curve with a large enough effect in the repeat runs)
KiSS-1 receptor (Homo sapiens), sequence (Q969F8 whole entry, looked up): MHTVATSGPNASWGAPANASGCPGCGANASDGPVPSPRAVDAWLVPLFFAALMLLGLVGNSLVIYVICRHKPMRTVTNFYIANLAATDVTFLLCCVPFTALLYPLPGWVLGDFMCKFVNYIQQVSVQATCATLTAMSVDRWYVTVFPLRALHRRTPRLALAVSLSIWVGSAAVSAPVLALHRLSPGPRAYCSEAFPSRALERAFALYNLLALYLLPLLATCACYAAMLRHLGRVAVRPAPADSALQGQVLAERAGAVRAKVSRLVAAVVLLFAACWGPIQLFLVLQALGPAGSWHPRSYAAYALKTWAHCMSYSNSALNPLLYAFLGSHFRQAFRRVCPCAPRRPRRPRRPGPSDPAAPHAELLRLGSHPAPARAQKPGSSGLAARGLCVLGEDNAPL
Outline: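 Stable human KISS1R HEK293 line; 18 h plating, 37 C/5% CO2; calcium dye 1 h 37 C; compound pin transfer; kinetic fluorescence Ex/Em 480/540, 3 min.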

[4] = G protein-coupled receptor (GPCR) small molecule agonists, calcium flux assay: HEK293 wild type cell line counter screen (AID 1920065)
Outline: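 Kinetic fluorescence at Ex/Em 480/540, recorded every second over 3 min, served as the read-out after compound addition. Each compound was tested at 15 concentrations in triplicate on cells pre-loaded with calcium dye for 1 h.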

[5] = p53 small molecule agonists, cell-based qHTS assay with human liver microsomes (AID 1963577);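 further: p53 response element beta-lactamase reporter cells with liver microsomes plus NADPH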
Outline: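 16 h, 37 C exposure of p53RE-bla cells to compounds with human liver microsomes and NADPH (0.5 mg/mL final each); detection via LiveBLAzer mixture, 2 h dark at room temperature.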

[6] = p53 small molecule agonists, cell-based qHTS assay with rat liver microsomes (AID 1963578)
Outline: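 With rat liver microsomes and NADPH present (0.5 mg/mL final each), p53RE-bla cells are treated with compound for 16 h at 37 C. LiveBLAzer detection mixture is then applied for 2 h at room temperature in the dark.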

[7] = p53 small molecule agonists, cell-based qHTS assay with human liver microsomes: qHTS cell viability counter screen (AID 1963579); further: nearly all actives have a fitted effect of over 45% in size
Outline: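 In this multiplexed counter screen, the reporter plates were subsequently treated with CellTiter-Glo so that cell viability, reflected by luminescence, could be recorded for p53RE-bla cells dosed 16 h with compounds under microsomal activation (HLM and NADPH).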

[8] = p53 small molecule agonists, cell-based qHTS assay with rat liver microsomes: qHTS cell viability counter screen (AID 1963580); further: nearly all actives have a fitted effect of over 45% in size
Outline: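 Viability is assessed in parallel with the p53 reporter read: HCT-116 p53RE-bla cells receive compounds plus rat microsomes and NADPH (0.5 mg/mL final apiece), incubate 16 h at 37 C, and then CellTiter-Glo luminescence is recorded.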

[9] = p53 small molecule agonists, cell-based qHTS assay: qHTS cell viability counter screen (AID 1963581); further: nearly all actives have a fitted effect of over 45% in size
Outline: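 HCT-116 p53RE-bla cells, 4,000/well, plated 5 h before compound pin transfer; 16 h at 37 C; bla substrate 2 h RT; then CellTiter-Glo, 30 min RT, luminescence.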

[10] = p53 small molecule agonists, cell-based qHTS assay (AID 1963582; active means well fitted activation curve with a large enough effect in the signal ratio in the repeat runs, not every such curve was filed as active; the % refers to the signal ratio)
Outline: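 Reporter line: p53RE-bla. Pre-incubation 5 h, 37 C, 5% CO2; compound (DMSO, pin tool) 16 h, 37 C; B/G FRET substrate 2 h RT; fluorescence intensity read.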

[11] = target: 5-hydroxytryptamine receptor 2A (Homo sapiens) (UniProt P28223); experiment: 5-hydroxytryptamine receptor 2A (HTR2A) small molecule antagonists, cell-based qHTS assay (AID 1963586); further: nearly all actives have a fitted effect of over 45% in size; further: potency means the concentration at half of the fitted maximal effect
5-hydroxytryptamine receptor 2A (Homo sapiens), sequence (P28223 whole entry, looked up): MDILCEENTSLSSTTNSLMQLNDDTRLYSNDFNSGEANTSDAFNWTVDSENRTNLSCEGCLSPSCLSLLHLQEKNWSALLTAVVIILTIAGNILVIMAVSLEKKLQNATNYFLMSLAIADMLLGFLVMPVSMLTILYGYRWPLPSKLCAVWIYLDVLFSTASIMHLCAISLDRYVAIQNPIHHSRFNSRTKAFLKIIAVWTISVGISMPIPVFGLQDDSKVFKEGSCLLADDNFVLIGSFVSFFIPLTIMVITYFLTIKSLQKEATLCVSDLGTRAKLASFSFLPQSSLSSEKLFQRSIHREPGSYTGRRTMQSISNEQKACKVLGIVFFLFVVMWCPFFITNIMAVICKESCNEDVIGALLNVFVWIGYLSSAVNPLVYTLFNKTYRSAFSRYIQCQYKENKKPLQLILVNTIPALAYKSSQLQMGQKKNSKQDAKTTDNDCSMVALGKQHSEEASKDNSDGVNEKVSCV
Outline: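 Antagonist-mode intracellular calcium assay: DOI (4 nM) added after 5 min compound pre-incubation at room temperature to dye-loaded HTR2A-CHO cells. Fluorescence followed for 3 min, sampled every second.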

[12] = target: 5-hydroxytryptamine receptor 2A (Homo sapiens) (UniProt P28223); experiment: 5-hydroxytryptamine receptor 2A (HTR2A) small molecule agonists, cell-based qHTS assay (AID 1963587); further: nearly all actives have a fitted effect of over 30% in size; further: potency means the concentration at half of the fitted maximal effect
Outline: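 CHO cells stably expressing human HTR2A, plated 18 h, loaded with calcium dye 1 h at 37 C. Agonist mode: compounds added and intracellular calcium fluorescence recorded kinetically for 2 min at 1 sec intervals.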

[13] = target: Muscarinic acetylcholine receptor M1 (Homo sapiens) (UniProt P11229); experiment: Cholinergic receptor muscarinic 1 (CHRM1) small molecule antagonists, cell-based qHTS assay (AID 1963588); further: nearly all actives have a fitted effect of over 40% in size
Muscarinic acetylcholine receptor M1 (Homo sapiens), sequence (P11229 whole entry, looked up): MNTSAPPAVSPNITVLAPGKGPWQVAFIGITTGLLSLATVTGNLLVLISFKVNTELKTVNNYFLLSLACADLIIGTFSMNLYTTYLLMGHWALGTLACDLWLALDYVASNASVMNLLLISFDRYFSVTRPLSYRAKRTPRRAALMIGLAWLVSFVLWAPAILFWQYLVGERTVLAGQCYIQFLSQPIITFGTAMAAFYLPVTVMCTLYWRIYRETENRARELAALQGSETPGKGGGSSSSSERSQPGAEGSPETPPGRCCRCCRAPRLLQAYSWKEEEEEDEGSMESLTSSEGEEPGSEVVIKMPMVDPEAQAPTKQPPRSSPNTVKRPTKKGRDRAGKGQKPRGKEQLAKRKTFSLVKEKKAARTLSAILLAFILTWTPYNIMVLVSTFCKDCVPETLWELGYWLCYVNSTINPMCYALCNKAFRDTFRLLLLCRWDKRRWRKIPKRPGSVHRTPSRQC
Outline: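 CHRM1-CHO calcium-flux assay, antagonist mode. Cells were seeded 18 h, dye-loaded 1 h at 37 C and given compound for 5 min at RT, then acetylcholine was added at 50nM. FDSS fluorescence was read 3 min; 15 concentrations, three runs.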

[14] = target: Muscarinic acetylcholine receptor M1 (Homo sapiens) (UniProt P11229); experiment: Cholinergic receptor muscarinic 1 (CHRM1) small molecule agonists, cell-based qHTS assay (AID 1963589); further: nearly all actives have a fitted effect of over 35% in size
Outline: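 Human M1 in stable CHO line; 18 h plating, 1 h dye load 37 C; cpd added (agonist mode); Ca2+ fluorescence kinetic read, 1 s intervals; 15 conc, 3 runs.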

[15] = cAMP Responsive Elements (CRE) small molecule agonists, cell-based qHTS assay (AID 1963590)
Outline: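 HEK 293T CRE-bla, 2,000 cells/well, 18 h preincubation 37 C/5% CO2; cpds (DMSO) pinned, 3 h; LiveBLAzer B/G FRET substrate, 2 h RT.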

[16] = cAMP Responsive Elements (CRE) small molecule antagonists, cell-based qHTS assay (AID 1963591; active means well fitted inhibition curve with a large enough effect in the signal ratio in the repeat runs, not every such curve was filed as active; the % refers to the signal ratio)
Outline: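 Beta-lactamase reporter read by FRET substrate (LiveBLAzer B/G) after 2 h at room temperature. CRE-bla HEK293T cells had received compound plus 0.25 uM (final) NKH477 for 3 h at 37 °C.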

[17] = target: Beta-2 adrenergic receptor (Homo sapiens) (UniProt P07550); experiment: Adrenergic beta2 receptor (ADRB2) small molecule antagonists, cell-based qHTS assay (AID 1963592); further: series mostly up to about 92 µM; nearly all actives have a fitted effect of over 50% in size
Beta-2 adrenergic receptor (Homo sapiens), sequence (P07550 whole entry, looked up): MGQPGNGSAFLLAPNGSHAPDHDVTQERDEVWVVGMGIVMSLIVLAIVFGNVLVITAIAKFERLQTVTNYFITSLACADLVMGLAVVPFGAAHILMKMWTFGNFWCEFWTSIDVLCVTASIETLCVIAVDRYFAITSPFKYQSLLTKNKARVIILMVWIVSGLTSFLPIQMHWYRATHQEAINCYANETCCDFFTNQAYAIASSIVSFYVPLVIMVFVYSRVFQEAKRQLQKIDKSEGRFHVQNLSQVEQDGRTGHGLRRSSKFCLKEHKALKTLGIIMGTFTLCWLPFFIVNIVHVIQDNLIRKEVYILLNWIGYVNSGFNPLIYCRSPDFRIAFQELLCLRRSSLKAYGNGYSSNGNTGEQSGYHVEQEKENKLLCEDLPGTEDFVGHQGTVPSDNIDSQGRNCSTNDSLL
Outline: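 Cells (CHO, stable ADRB2 overexpression) incubated 18-20hr at 37C; compounds added from DMSO; agonist mix (1nM isoproterenol, 100uM IBMX, 25uM Ro-20-1724) added; 0.5hr RT; d2-cAMP and anti-cAMP-cryptate added; 1hr RT; 665/615 nm read.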

[18] = target: D(2) dopamine receptor (Homo sapiens) (UniProt P14416); experiment: Dopamine D2 receptor (DRD2) small molecule agonists, cell-based qHTS assay (AID 1963594); further: nearly all actives have a fitted effect of over 35% in size
D(2) dopamine receptor (Homo sapiens), sequence (P14416 whole entry, looked up): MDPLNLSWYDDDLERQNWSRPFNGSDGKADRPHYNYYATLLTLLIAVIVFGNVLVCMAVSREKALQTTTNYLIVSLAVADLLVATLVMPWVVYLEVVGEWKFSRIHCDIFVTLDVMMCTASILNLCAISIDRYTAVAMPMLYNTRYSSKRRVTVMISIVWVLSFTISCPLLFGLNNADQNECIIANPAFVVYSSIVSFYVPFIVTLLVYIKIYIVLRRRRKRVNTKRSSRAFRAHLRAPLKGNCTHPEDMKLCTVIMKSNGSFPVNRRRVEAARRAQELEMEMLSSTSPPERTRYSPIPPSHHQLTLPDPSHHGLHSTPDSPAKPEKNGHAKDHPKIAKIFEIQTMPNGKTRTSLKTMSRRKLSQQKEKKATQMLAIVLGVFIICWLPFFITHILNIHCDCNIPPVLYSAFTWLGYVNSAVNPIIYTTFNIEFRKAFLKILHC
Outline: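 HEK293 cells stably expressing human DRD2, pre-treated with PDE inhibitor Ro20-1724 (0.1 mM final) and compound 10 min at room temperature, then stimulated with NKH477 (200nM […]) for 30 min. cAMP read by HTRF (665/620 nm).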

[19] = target: D(2) dopamine receptor (Homo sapiens) (UniProt P14416); experiment: Dopamine D2 receptor (DRD2) small molecule antagonists, cell-based qHTS assay (AID 1963595; active means well fitted inhibition curve with a large enough effect in the signal ratio in the repeat runs, with a control signal flat; the % refers to the signal ratio)
Outline: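 Stable D2 receptor HEK293 line, 24 h after seeding. Compound preincubated 10 min, then quinpirole (12 nM) with forskolin analogue NKH477 (200 nM), 30 min, room temperature. Detection by time-resolved FRET of cAMP.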

[20] = target: Beta-2 adrenergic receptor (Homo sapiens) (UniProt P07550); experiment: Adrenergic beta2 receptor (ADRB2) small molecule agonists, cell-based qHTS assay (AID 1963593);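 further: CHO cells stably overexpressing human ADRB2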
Outline: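 CHO cells stably over-expressing ADRB2 were plated overnight at 37C, then dosed with compounds plus a stimulation mix containing 100uM IBMX and 25uM Ro-20-1724 for 0.5hr at room temperature. cAMP was measured by HTRF competition, 1hr.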
On the % scale 0 is the no-effect control and ±100 the full control effect.

Nc1ccc(C(=O)OCC(O)CO)cc1 (configuration not stated)
inactive: Potency [1] | Potency [2] | outcome [3] | outcome [4] | Potency [5] | Potency [6] | Potency [7] | Potency [8] | Potency [9] | Potency [10] | Potency [11] | Potency [12] | Potency [13] | Potency [14] | Potency [15] | Potency [16] | Potency [17] | Potency [18] | Potency [19]

CC(CC(=O)O)CC(C)(C)C (configuration not stated)
inactive: Potency [1] | Potency [2] | outcome [3] | outcome [4] | Potency [5] | Potency [6] | Potency [7] | Potency [8] | Potency [9] | Potency [10] | Potency [11] | Potency [12] | Potency [14] | Potency [15] | Potency [16] | Potency [17] | Potency [18]

O=C(O)COCC(=O)O
inactive: Potency [1] | Potency [2] | outcome [3] | outcome [4] | Potency [5] | Potency [6] | Potency [7] | Potency [8] | Potency [9] | Potency [10] | Potency [11] | Potency [12] | Potency [13] | Potency [14] | Potency [15] | Potency [16] | Potency [17] | Potency [18] | Potency [19]

NC(=O)C1(N2CCCCC2)CCN(CCCC(=O)c2ccc(F)cc2)CC1
inactive: Potency [1] | Potency [2] | outcome [3] | outcome [4] | Potency [5] | Potency [6] | Potency [7] | Potency [8] | Potency [9] | Potency [10] | Potency [12] | Potency [14] | Potency [15] | Potency [16] | Potency [17]

O=C(NCCc1c[nH]c2ccccc12)c1cccnc1
inactive: Potency [1] | Potency [2] | outcome [3] | outcome [4] | Potency [5] | Potency [6] | Potency [7] | Potency [8] | Potency [9] | Potency [10] | Potency [13] | Potency [14] | Potency [15] | Potency [16] | Potency [17] | Potency [20] | Potency [19]
active: Potency [12] 3.01 µM

CCN(CC)CCOC(=O)C(c1ccccc1)c1ccccc1
active: Potency [11] 7.29 µM
inactive: Potency [1] | Potency [2] | outcome [3] | outcome [4] | Potency [5] | Potency [6] | Potency [7] | Potency [8] | Potency [9] | Potency [10] | Potency [14] | Potency [15] | Potency [16] | Potency [17]

Cc1cc(C(C)(C)C)cc(C)c1CC1=NCCN1
inactive: Potency [1] | Potency [2] | outcome [3] | outcome [4] | Potency [5] | Potency [6] | Potency [7] | Potency [8] | Potency [9] | Potency [10] | Potency [14] | Potency [15] | Potency [16] | Potency [17] | Potency [18]

NCC[C@H](O)C(=O)N[C@@H]1C[C@H](N)[C@@H](O[C@H]2O[C@H](CN)[C@@H](O)[C@H](O)[C@H]2O)[C@H](O)[C@H]1O[C@H]1O[C@H](CO)[C@@H](O)[C@H](N)[C@H]1O
inactive: activity, positive = activation [1] 1.57% [at 0.349 µM] | activity change [2] -0.191% [at 0.217 µM, stronger effect = higher value] | activation [3] 0.177% [at 0.29 µM] | activation [4] 0.401% [at 0.217 µM] | activation [5] 0.0378% [at 0.249 µM] | activation [6] -0.443% [at 0.249 µM] | activity change, negative = cytotoxicity [7] 4.34% [at 0.249 µM] | activity change, negative = cytotoxicity [8] 1.45% [at 0.249 µM] | activity change, negative = cytotoxicity [9] -9.5% [at 0.249 µM] | activation [10] 0.378% [at 0.249 µM] | activation [15] -1.43% [at 0.349 µM] | activity change, negative = inhibition [17] 4.47% [at 0.349 µM] | activation [20] 21.1% [at 0.349 µM] | activity change, negative = inhibition [19] -0.368% [at 0.348 µM]
